Screen size: about 69,000 compounds; about 420 (0.61%) showed an effect of 50% or more. The list comes from a sample in which strong results are over-represented; it also holds similar structures and randomly drawn compounds.

In this experiment the target is T1, Histidine--tRNA ligase (Leishmania infantum) (UniProt A4I591).
T1 sequence (whole entry): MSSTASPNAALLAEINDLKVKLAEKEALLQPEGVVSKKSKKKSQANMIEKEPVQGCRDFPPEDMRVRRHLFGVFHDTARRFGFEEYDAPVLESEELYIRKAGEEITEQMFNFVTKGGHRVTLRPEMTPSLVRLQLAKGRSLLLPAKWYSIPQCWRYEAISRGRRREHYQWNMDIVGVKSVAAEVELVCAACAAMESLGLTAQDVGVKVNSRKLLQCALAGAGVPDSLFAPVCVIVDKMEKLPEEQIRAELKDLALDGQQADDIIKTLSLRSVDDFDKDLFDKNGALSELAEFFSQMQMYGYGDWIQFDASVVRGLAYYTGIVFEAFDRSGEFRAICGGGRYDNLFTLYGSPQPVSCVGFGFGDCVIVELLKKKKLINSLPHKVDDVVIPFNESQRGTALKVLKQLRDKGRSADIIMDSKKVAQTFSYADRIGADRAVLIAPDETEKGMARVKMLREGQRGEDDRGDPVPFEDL
Put plainly: Leishmania infantum Histidine tRNA synthetase (LdHisRS). It is filed as functional. Further details: scale not given: in the data most compounds retested in dose-response had high values. Conditions: 30 µM.
For the compound `CN1C(=O)CO[C@H]2CN(C(=O)c3ccc4c(c3)CCCC4)C[C@@H]21`, the Percent Effect worked out at 0%. Then `Cc1ccnc(OC[C@]23COC[C@H]2CN(C(=O)C2=CCCCC2)C3)n1`, with 5.56%. Then `COc1ccc(CN2CCn3cccc3C2C)cc1F` (centres undefined), with 29.5%; and `Cc1nnc(NCC(c2ccco2)N2CCCCC2)c(C#N)c1C` (centres undefined), with 32.9%. To `CCC(=O)Nc1ccc2c(c1)C1(CCOCC1)CN2CCF` belongs 22.5%; to `COc1ccc(Oc2ncccc2F)cc1CN1CCCC1`, 15.8%; to `Cc1csc(N2CCN(C(=O)Cc3ccc(C)s3)CC2)n1`, 35.7%. For the compound `Cc1cc(=O)n(C)cc1NC(=O)CC1CCC1`, the Percent Effect stood at 75%.

Consider `Cc1ccc(CN2C[C@H]3C[C@H](C(=O)Nc4cccnc4)[C@@H](C2)O3)cc1`, for which the Percent Effect worked out at 22%. `O=C(CN1CCc2cncnc2C1)NCCOc1cccc(Cl)c1`: the Percent Effect was determined as 18.4%.

Consider `O=C(N1CCOCC1)[C@@]12CCO[C@@H]1CCN(C1CCCCC1)C2`, for which the Percent Effect is 20.5%. Then `O=C1CC(c2ccc(C(=O)O)cc2)c2ncn(-c3cccc(F)c3)c2N1` (centres undefined), with 46.6%. In the case of `COCCN1CCN(Cc2ccc(C(C)=O)cc2)[C@H]2CS(=O)(=O)C[C@H]21`, the Percent Effect turned out to be 22.2%.

As for `c1cncc(N2CCC3(CCCN(c4ccncc4)C3)CC2)c1`, the Percent Effect stood at 15.3%. Take `COc1ccc(C(=O)N2CCN(c3cc(CCN)nc(C)n3)CC2)cc1`: the Percent Effect was 50.4%. To `COc1ccc(N2Cc3nc(N)ncc3C2=O)cc1` belongs 0%; to `O=C1[C@H]2CC[C@H](CN(Cc3ccccc3OC(F)F)C2)N1CC1CC1`, 28.9%; to `O=C(O)c1ccccc1-c1ccc(CN2CC(c3ccncn3)C2)o1`, 29.4%. Then `O=C(c1cncc(N2CCC3(CCCNC3)C2)n1)N1CCCC1` (centres undefined), with 56.7%; and `CCOc1cccc(C2CC(=O)NCc3nc(N4CCCC4)sc32)c1` (centres undefined), with 24.7%. To `O=C(c1cccnc1-c1ccoc1)N1C[C@H]2CC[C@@H]1C2` belongs 1.43%; to `c1cnc(N2C[C@H]3CCN(c4cccnc4)C[C@H]3C2)nc1`, 23.1%. With `CN(Cc1cccnc1)c1nccc(N2CCN[C@H]3CS(=O)(=O)C[C@H]32)n1`, the Percent Effect was 12.9%. Regarding `c1cncc(COCC2C[C@@H]3OCCN(Cc4cccnc4)[C@H]3C2)c1` (some centres undefined), the Percent Effect was 28.3%.

On to `O=C(NC[C@H]1OC[C@@H]2CCN(c3ccccn3)C[C@@H]21)c1ccco1`, for which the Percent Effect was found to be -7.89%. For the compound `CC(C)CN1C[C@@H]2C(=O)NC3(CCN(C(=O)c4cccnc4)CC3)[C@@H]2C1`, the Percent Effect is 23.3%. For the compound `Cc1nc(CN2CCO[C@H]3CN(C(=O)c4cccn4C)C[C@H]32)cs1`, the Percent Effect was determined as 10.5%. Then `O=C(NCc1ccco1)[C@@H]1CC[C@@H]2[C@@H](CCN2Cc2ccc(F)cc2)O1`, with 69.9%. Take `CCOC1CCN(C(=O)Nc2ccc(=O)n(C)c2)CC1`: the Percent Effect turned out to be 114%.

Source of the values: ChEMBL document CHEMBL3988442, “University of Dundee, Small-Polar-MMV Screening Library” (2021).
